Screens from PubChem BioAssay.
Pf growth 48h = inhibits P. falciparum growth in the first generation, 48 h; 310,000 compounds, 5.9% hits; AID 504832; P. falciparum luciferase growth in erythrocytes, 48 h; Potency, µM (series often up to 28.7 µM), without a hit: at the highest dose activity change, negative = inhibition, usual class: inhibitors; also: potency is read from the fitted curve at half-maximal effect
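Here the parasites carry a stable luciferase gene and grow inside erythrocytes in Albumax-based RPMI medium with compound for one erythrocytic cycle. Activity is scored as loss of luminescent signal.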
FBPA Giardia inh = blocks Giardia fructose-bisphosphate aldolase activity; A8B2U2; purified Giardia FBPA; Potency, µM (highest dose often 59.6 µM), for inactives: top-dose activity, negative = inhibition, hits mostly inhibitors; 290,000 compounds, 0.71% hits; also: potency is read from the fitted curve at half-maximal effect; nearly all actives have a fitted effect of over 55% in size
Target sequence (A8B2U2 whole entry, looked up): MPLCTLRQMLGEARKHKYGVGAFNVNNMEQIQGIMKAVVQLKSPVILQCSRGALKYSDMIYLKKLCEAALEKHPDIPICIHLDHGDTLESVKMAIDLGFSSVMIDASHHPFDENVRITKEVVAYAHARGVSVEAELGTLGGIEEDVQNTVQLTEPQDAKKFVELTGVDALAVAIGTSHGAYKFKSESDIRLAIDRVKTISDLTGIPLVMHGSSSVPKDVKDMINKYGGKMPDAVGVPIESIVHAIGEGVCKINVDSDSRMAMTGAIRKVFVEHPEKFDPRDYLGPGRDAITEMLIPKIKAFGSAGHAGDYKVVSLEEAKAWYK
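Giardia FBPA (40 nM reagent) was preincubated 10 min at RT with compound (up to 57.5 uM final), then substrate plus GAPDH/TPI/NAD/arsenate coupling system with diaphorase/resazurin was added; resorufin fluorescence (525/598 nm) was read after 20 min.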
Sm TGR inh = blocks Schistosoma mansoni thioredoxin glutathione reductase; Potency, µM (titrated, usually from 114 µM), for inactives: at the top dose activity change, negative = inhibition, most hits filed as inhibitors; 360,000 compounds, 3% hits; AID 485364; purified TGR, DTNB reduction, TNB absorbance 405 nm; also: potency is read from the fitted curve at half-maximal effect; nearly all actives have a fitted effect of over 60% in size
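Kinetic colorimetric format: TGR-catalysed, NADPH-driven DTNB reduction monitored via TNB absorbance. Enzyme dispensed at 20 nM; compound exposure 15 min at room temperature before reaction start.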
HCMV inh = blocks human cytomegalovirus replication; HFF cells, HCMV-luciferase reporter, 72 h; hits give low values; activity change, negative = inhibition, % at 57.5 µM; 410,000 compounds, 4.5% hits; in the data active = activity change below about -60%; inconclusive = no clear call, values can overlap the other calls; inactive = above about -39%
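Luciferase read-out from HCMV-luciferase-infected HFFs (MOI 1 PFU/cell) 72 h post infection at 37C; compounds added after 16 h cell attachment; activity normalized between buffer-only basal and Salinomycin (10uM) inhibitor controls.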
Pf growth 96h = inhibits malaria parasite growth, 96 h; P. falciparum luciferase reporter growth, 96 h; Potency, µM (series often up to 28.7 µM), for the others: at the highest dose activity change, negative = inhibition, actives largely listed as inhibitors; 320,000 compounds, 6.9% hits; AID 504834; also: potency is read from the fitted curve at half-maximal effect
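Erythrocytes infected with luciferase-expressing P. falciparum were dispensed at 2% hematocrit and 0.05% parasitemia (final), then incubated with compounds 96 hours at 37 C in 5% CO2. Luminescence after detection reagent addition reported growth.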
An asterisk follows results filed as active; i = inactive; ? = inconclusive; . = no result given; + = active, no number; [ ] = dose if it differs, or a comment. Only some compounds are listed: those with a hit (about 14% of all), similar ones and a draw of the others. Unless noted, calls follow the shape of the dose curve; as a rule, active = well fitted curve in the direction sought with a large enough effect; inconclusive = small, poorly fitted or top-dose-only effect, or another doubt; inactive = no such curve, though single readings can be large; an effect the other way counts as inactive or inconclusive. % is scaled to controls: 0 for no effect and ±100 for the full control effect.

SMILES | Pf growth 48h | FBPA Giardia inh | Sm TGR inh | HCMV inh | Pf growth 96h
COC(=O)CCC(=O)NNC(=O)C1CC1(c1ccccc1)c1ccccc1 (stereo not drawn) | 18% | 3% | 7% | 31 | 10µM*
CCN(CC(=O)Nc1c(F)cccc1F)C(=O)c1ccc(N2C(=O)c3ccccc3C2=O)cc1 | 15% | . | 3% | -2 | 3%
O=C(N/N=C/c1ccc[nH]1)c1sc2ccccc2c1Cl | ? | 2% | 5% | 45 | 6.6µM*
CCOC(=O)CN1C(=O)c2ccccc2C1=O | 4% | 7% | 4% | 27 | .
CCOC(=O)[C@H]1[C@H]2COc3ccc(OC)cc3[C@@H]2N2C(=O)c3cc(C)ccc3NC(=O)[C@@]12C | ? | . | 0% | -62* | ?
O=c1[nH]cc(CCCc2ccccc2)c(=O)[nH]1 | . | . | . | -11 | .
O=C(COc1ccc2ccc(=O)oc2c1)NC1CCN(Cc2ccccc2)CC1 | 5% | . | -27% | 0 | -17%
COc1ccc(CCNC(=O)CC(=O)N/N=C\c2ccc(OCC(N)=O)cc2)cc1OC | . | . | . | -22 | .
N#C/C(=C\c1ccc(OCCN2CCOCC2)cc1)C(=O)Nc1ccc(S(N)(=O)=O)cc1 | 3% | . | 1% | -3 | 6.6µM*
OCCN1CCN(CC/C=C2/c3ccccc3Sc3ccc(Cl)cc32)CC1 | 10µM* | . | -15% | ? | 9.3µM*
O=C(Nc1ccc(Nc2ccccc2)cc1)c1c(F)c(F)c(F)c(F)c1F | 45% | -11% | -20% | ? | 4%
CC1CCCCC12NC(=O)N(CC(=O)NCCc1c[nH]c3ccccc13)C2=O (stereo not drawn) | ? | . | -19% | 2 | -14%
Cc1scc(C(=O)NNC(=S)NCC2CCCO2)c1-c1ccccc1 (stereo not drawn) | -1% | 8% | -3% | -62* | -7%
COc1ccc(Cc2noc(CN3CCN(Cc4cccc(Cl)c4)CC3)n2)cc1OC | ? | -14% | -25% | -37 | 8.3µM*
COc1cccc(-c2nnc(SCC(=O)N3CCOCC3)o2)c1 | 47% | 4% | 0% | 35 | 12µM*
CN(Cc1ccc(Cl)cc1)C(=O)CCl | ? | -6% | 1.8µM* | -64* | ?
Cc1cc(C)nc(SCc2nc3nc(C)cc(C)n3c2Br)n1 | 10µM* | -7% | ? | ? | 1.5µM*
COc1ccc(C(=O)N/N=C(\c2ccccc2)c2ccccn2)cc1 | 2.6µM* | -14% | -9% | -99* | 3.7µM*
CN(C)S(=O)(=O)c1cccc(-c2nnc(-c3ccccc3)o2)c1 | . | 7% | 15% | -105* | ?
COc1ccc(CNc2ncncc2-c2ccc3c(c2)OCO3)c(OC)c1 | . | -1% | . | . | .
COCc1cc(C)nc(NCCO)c1C#N | 62% | 4% | 0% | 59 | 1%
COc1ccc(NC(=O)c2cccc(N3CCCS3(=O)=O)c2)c(OC)c1 | . | . | 5% | 9 | .
COCCNC(=O)C1CCCN(C(=O)c2cc(C)nn2C(C)(C)C)CC1 (stereo not drawn) | . | . | . | -60* | .
CN(C(=O)COC(=O)c1ccc(=O)n(Cc2ccccc2)n1)C1CCCCC1 | 5% | . | 8% | -24 | 0%
O=C1Nc2ccccc2Nc2ccc([N+](=O)[O-])cc21 | -30% | -19% | -16% | -6 | -1%
SMILES | Pf growth 48h | FBPA Giardia inh | Sm TGR inh | HCMV inh | Pf growth 96h
Cc1[nH]c(=O)[nH]c(=O)c1S(=O)(=O)N1CCC(C(=O)N2CCN(c3cccc(C(F)(F)F)c3)CC2)CC1 | 10µM* | -1% | 2% | ? | 18%
CN(C(=O)CCS(=O)(=O)c1ccc2c(c1)oc(=O)n2C)C1CCCCC1 | 22% | . | -32% | -13 | 4.7µM*
CCOC(=O)Cc1c(C)nc2c(-c3cccc(Br)c3)cnn2c1C | 2% | 1% | -21% | -75* | ?
C=CCn1c(=O)c2ccc(C(=O)NCc3ccccc3)cc2n(Cc2ccc(C)cc2)c1=O | 26% | -4% | -9% | -33 | 2.3µM*
Cc1cccc2nc(CSc3ccc(Cl)cc3)cn12 | 51% | 0% | 0% | -18 | ?
C=CCC[C@H](CCCCC)OC(=O)/C=C/[C@@H](O)[C@H](O)C[C@H](O)CC=C | . | . | . | -10 | .
CC(/C=C/c1ccco1)=N\NC(=O)c1cccnc1 | . | ? | 35µM* | -9 | 31%
O=C(NC1CCCCC1)N1CC(=O)N2[C@H](CO)[C@@H](c3ccc(Br)cc3)[C@@H]2C1 | . | . | . | -18 | .
COc1ccc2c(c1O)-c1c(OC)c(OC)cc3c1[C@@H](C2)N(C)CC3 | . | -16% | . | . | .
O=C(c1ccc(Cl)cc1)n1nc(-c2ccco2)nc1NCc1cccs1 | . | . | -32% | 10 | .
COc1ccc(OC)c(NC(=O)CSc2ccc3nnc(-c4cccnc4)n3n2)c1 | ? | 0% | 6% | 19 | 12µM*
CCCCc1c(-c2ccccc2OC)ncn1C1CCCC1 | . | . | . | -94* | .
Cc1cc(C)c(NC(=O)Cn2ccn(-c3cccc(Cl)c3)c(=O)c2=O)c(C)c1 | . | . | -6% | -39 | .
COc1cc(C(=O)OC2C[C@H]3CC[C@@H](C2)N3)ccc1O (stereo partly drawn) | 12µM* | -1% | -23% | 76 | ?
N#Cc1c(N)n(CCc2ccc(F)cc2)c2nc3ccccc3nc12 | . | -27% | 8% | -69* | 0.33µM*
CCc1nn(CC(=O)NCCCN(CC(C)C)CC(C)C)c(=O)c2cc3sc(C)cc3n12 | . | . | 0% | 3 | .
Cc1cccc(NC(=O)c2sc(Cl)nc2-c2ccccc2)c1 | -6% | -1% | -2% | -15 | .
